# Reference: PubChem BioAssay (Tox21)
# Inconclusive results are not listed. A call without a number means that no potency is given here. Active and inactive are the calls of the source. Calls follow the shape of the dose curve; as a rule, active = well fitted cell-killing curve with a large enough effect in the repeat runs; inconclusive = weak or mixed curves, or effect the other way; inactive = flat fitted curve, though single readings scatter.
# Tests used:
# [1] = cAMP Responsive Elements (CRE) small molecule antagonists, cell-based qHTS assay: qHTS cell viability counter screen (AID 2060913); also: nearly all actives have a fitted effect of over 40% in size
# Outline: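 Cytotoxicity read in the same wells as the CRE-bla HEK293T antagonist assay: after 3 h compound with 0.25 uM NKH477 final and 2 h beta-lactamase substrate, CellTiter-Glo luminescence measured.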
# [2] = cAMP Responsive Elements (CRE) small molecule agonists, cell-based qHTS assay: qHTS cell viability counter screen (AID 2060914);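 also: viability read after 3 h of compound exposure; nearly all actives have a fitted effect of over 50% in size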
# Outline: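 CRE-bla HEK 293T cells, plated 18 h at 37 °C, were exposed to compounds for 3 h at 37 °C/5% CO2. Viability was then measured in the same wells by CellTiter-Glo luminescence after 30 min at room temperature.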
SMILES,Potency [1],Potency [2]
CC(=O)/C=C/C1=C(C)CCCC1(C)C,inactive,inactive
CCCC1CCOC(C)S1 (stereo not drawn),inactive,inactive
CC1c2ccccc2CN1NC(=O)c1ccc(Cl)c(S(N)(=O)=O)c1 (stereo not drawn),inactive,inactive
OC12N=C(c3ccccc3)SC1Cc1cc(Cl)ccc12 (stereo not drawn),inactive,inactive
C=C(C)c1ccccc1,inactive,inactive
CCCCCCCCOc1ccc(C(=O)O)cc1,inactive,inactive
CC(C)CCOC(=O)c1ccc(N(C)C)cc1,inactive,inactive
C/C(=C\c1ccc(C(=O)O)cc1)c1ccc2c(c1)C(C)(C)CCC2(C)C,inactive,inactive
CCCCCCCCCCCCCO,inactive,inactive
O=C(Cl)c1cc(C(=O)Cl)cc(C(=O)Cl)c1,inactive,inactive
CCCC(CC)c1ccccc1 (stereo not drawn),inactive,inactive
COc1ccc(S(=O)(=O)Nc2nnc(CC(C)C)s2)cc1,inactive,inactive
CCc1cc(C2=C(C(=O)O)N(c3ccccc3C(F)(F)F)S(=O)(=O)c3ccccc32)cc2c1OCO2,inactive,inactive
C=CCc1ccccc1OCC(O)CNC(C)C (stereo not drawn),inactive,inactive
O=Cc1ccc(F)cc1,inactive,inactive
Cc1ccc(C(=O)c2ccccc2)cc1,inactive,inactive
C[C@H]1[C@H](NC(=O)/C(=N/OC(C)(C)C(=O)O)c2csc(N)n2)C(=O)N1S(=O)(=O)O (stereo in doubt),inactive,inactive
C=CC(=O)OCCOCCOCC,inactive,inactive
CSc1ccc(/C=C2/C(C)=C(CC(=O)O)c3cc(F)ccc32)cc1,inactive,inactive
Cc1cc(-c2ccccc2)nnc1NCCN1CCOCC1,inactive,inactive
CC(=O)N[C@@H](CS)C(=O)O,inactive,inactive
CCCCCCCCS,inactive,inactive
Cc1ccc(O)c(C(=O)c2ccccc2)c1,inactive,inactive
CC(=O)NC(=O)c1ccccc1O,inactive,inactive
CO[Si](CCCCl)(OC)OC,inactive,inactive

SMILES,Potency [1],Potency [2]
CCOC(=O)CCC(C)=O,inactive,inactive
O=C(O)c1ccc(S(=O)(=O)O)cc1C(=O)O,inactive,inactive
O=C(O)c1cc(=O)[nH]c(=O)[nH]1,inactive,inactive
FC1(F)C(F)(F)C(F)(F)C2(F)C(F)(F)C(F)(F)C(F)(F)C(F)(F)C2(F)C1(F)F (stereo not drawn),inactive,inactive
COC(=O)c1ccc(C)cc1,inactive,inactive
O=C(O)c1ccccc1-c1ccc(C(F)(F)F)cc1,inactive,inactive
Nc1cccc(O)c1,inactive,inactive
Cc1cccc2cccnc12,inactive,inactive
O=C(O)/C=C/c1ccc(/C=C/C(=O)O)cc1,inactive,inactive
CC(=O)Oc1c(C)c(C)c2c(c1C)CC[C@@](C)(CCC[C@H](C)CCC[C@H](C)CCCC(C)C)O2,inactive,inactive
CCO[Si](CCC#N)(OCC)OCC,inactive,inactive
CCCCCCCCCCCC(=O)OCC,inactive,inactive
O=C(c1ccccc1)c1ccccc1O,inactive,inactive
COc1cccc(CCc2ccccc2OCC(CN(C)C)OC(=O)CCC(=O)O)c1 (stereo not drawn),inactive,inactive
CN(C)C(=N)N=C(N)N,inactive,inactive
C[C@H]1C[C@H]2[C@@H]3CCC4=CC(=O)C=C[C@]4(C)[C@@]3(F)[C@@H](O)C[C@]2(C)[C@@]1(O)C(=O)COP(=O)(O)O,inactive,inactive
CCC1=C[C@@H]2CN(C1)Cc1c([nH]c3ccccc13)[C@@](C(=O)OC)(c1cc3c(cc1OC)N(C)[C@H]1[C@@](O)(C(=O)OC)[C@H](OC(C)=O)[C@]4(CC)C=CCN5CC[C@]31[C@@H]54)C2,inactive,inactive
CC(=O)Nc1ccc(/C=N/NC(N)=S)cc1,inactive,inactive
COC(=O)/C=C/C(C)=C\C=C\C(C)=C\C=C\C=C(C)\C=C\C=C(C)\C=C\C(=O)O,inactive,inactive
CC(=O)NCc1c(I)c(NC(C)=O)c(I)c(C(=O)O)c1I,inactive,inactive
CC(=O)[C@H]1CC[C@H]2[C@@H]3C=CC4=CC(=O)CC[C@@]4(C)[C@@H]3CC[C@]12C,inactive,inactive
CCC/C=C/C=O,inactive,inactive
NO,inactive,inactive
CCC[C@H](N[C@@H](C)C(=O)N1[C@H](C(=O)O)C[C@@H]2CCCC[C@@H]21)C(=O)OCC,inactive,inactive
